Assay results from PubChem BioAssay (NCI).
About 83,000 compounds went through this panel and 20% of them were active in at least one assay; those are over-represented in the sample as a whole.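 Cells were grown in 96-well plates and exposed to the test compound at a single concentration for 48 hours; results are reported as percent growth, with values below 10 considered active.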 Calls of active or inactive are those of the source.

Experiments:
Assay in all cases: NCI-60 one-dose screen, 48 h (100 = growth as untreated, 0 = no growth, -100 = all killed)
[1] = tested on: HCT-15 colon; details: 10 µM unless noted
[2] = tested on: HT29 colon; details: 10 µM unless noted
[3] = tested on: SNB-75 CNS; details: 10 µM unless noted
[4] = tested on: SNB-19 CNS; details: 10 µM unless noted
[5] = tested on: U251 CNS; details: 10 µM unless noted
[6] = tested on: PC-3 prostate; details: 10 µM unless noted
[7] = tested on: SK-MEL-5 melanoma; details: 10 µM unless noted
[8] = tested on: UACC-62 melanoma; details: 10 µM unless noted
[9] = tested on: SK-MEL-28 melanoma; details: 10 µM unless noted
[10] = tested on: SK-MEL-2 melanoma; details: 10 µM unless noted
[11] = tested on: SN12C renal; details: 10 µM unless noted
[12] = tested on: UO-31 renal; details: 10 µM unless noted
[13] = tested on: TK-10 renal; details: 10 µM unless noted
[14] = tested on: ACHN renal; details: 10 µM unless noted
[15] = tested on: CAKI-1 renal; details: 10 µM unless noted
[16] = tested on: A498 renal; details: 10 µM unless noted
[17] = tested on: MOLT-4 leukemia; details: 10 µM unless noted
[18] = tested on: CCRF-CEM leukemia; details: 10 µM
[19] = tested on: LOX IMVI melanoma; details: 10 µM unless noted
[20] = tested on: EKVX NSCLC; details: 10 µM

Measured: growth

CCCCCCC(=O)C(C)C
inactive: [1] 102% | [2] 109% | [3] 95.1% | [4] 107% | [5] 98.6% | [6] 100% | [7] 101% | [8] 107% | [9] 113% | [10] 115% | [11] 104% | [12] 92.3% | [13] 101% | [14] 103% | [15] 91% | [16] 115% | [17] 96.6%

Cc1ccc(S(=O)(=O)N/N=C2\CC3CCC2C3)cc1 (stereo unspecified)
inactive: [1] 96% | [2] 108% | [3] 85.7% | [4] 101% | [5] 96.8% | [6] 95.8% | [7] 99.8% | [8] 103% | [9] 109% | [10] 108% | [11] 99.9% | [12] 93.9% | [13] 122% | [14] 94.7% | [15] 101% | [16] 97.7% | [18] 100% | [17] 109%

CCOc1nc(-c2ccccc2)cc2c(O)c(C(=O)N/N=C/c3ccccc3O)[nH]c(=O)c12
inactive: [1] 94% | [2] 110% | [3] 86.3% | [4] 97.2% | [5] 101% | [6] 92.8% | [8] 117% | [19] 101% | [9] 67.4% | [10] 61.3% | [20] 97.3% | [11] 115% | [12] 73.5% | [13] 140% | [14] 107% | [15] 101% | [16] 102% | [18] 69.4% | [17] 17.1%

N#Cc1c2ncccc2c2nnc3cc(Cl)c(Cl)cc3n12
inactive: [1] 82.9% | [2] 95.2% | [3] 67.1% | [4] 101% | [5] 90.6% | [7] 92.4% | [8] 90.8% | [19] 97.4% | [9] 80.9% | [20] 84.1% | [11] 110% | [12] 76.3% | [13] 67.7% | [14] 84.5% | [15] 70.3% | [16] 115% | [17] 98.9%

COC(=O)[C@@H]1[C@H](O)[C@H](C)[C@H](O)[C@H](C)/C=C\C=C(C)C(=O)Nc2c(C)c(OC(C)=O)c3c(c2O)C(=O)C(C)=C2OCOC(=C23)C(C)=C[C@@](C)(O)[C@H](O)[C@@H](C)[C@H]1OC(C)=O
inactive: [1] 118% | [2] 110% | [3] 86.6% | [4] 113% | [5] 111% | [7] 103% | [8] 113% | [19] 104% | [9] 138% | [20] 112% | [11] 112% | [12] 101% | [13] 73.5% | [14] 122% | [15] 116% | [16] 141% | [18] 99.3% | [17] 87.6%
active: [10] 8.13%

COc1cc(-c2nn(-c3ccc(NC(=O)c4cc(Cl)cc(Cl)c4)cc3)cc2-c2ccncc2)ccc1Cl
inactive: [1] 22.6% | [2] 16.9% | [3] 54% | [4] 87.7% | [5] 55.7% | [7] 79.4% | [8] 70.4% | [19] 71.6% | [9] 85.5% | [20] 80.1% | [11] 91.9% | [12] 65.7% | [13] 69.4% | [14] 94.9% | [15] 38.8% | [16] 78.9% | [17] 27.6%

C[C@]12C=CC(=O)C=C1[C@@H](F)C[C@@H]1[C@@H]2[C@@H](O)C[C@@]2(C)[C@H]1CC[C@]2(O)C(=O)CO
inactive: [1] 108% | [2] 103% | [3] 145% | [4] 96.2% | [5] 108% | [6] 97.1% | [8] 110% | [19] 103% | [9] 124% | [10] 107% | [20] 83% | [11] 69.8% | [12] 79.3% | [13] 107% | [14] 99.4% | [15] 88.6% | [18] 46.5% | [17] 108%

CN1C(=O)C(=Cc2coc3ccc(Br)cc3c2=O)C(=O)N(C)C1=O
inactive: [1] 105% | [2] 108% | [3] 105% | [4] 105% | [5] 104% | [6] 89.3% | [8] 83.4% | [19] 101% | [9] 103% | [10] 111% | [20] 109% | [11] 90.3% | [12] 77.3% | [13] 108% | [14] 96.8% | [15] 101% | [18] 116% | [17] 126%

O=C(/C=C/c1cccc(O)c1)c1cccc(-n2cc(-c3ccc(Cl)cc3)[nH]c2=O)c1
active: [1] -22.9% | [2] -10.1% | [3] 0.636% | [4] -10.6% | [5] -87.9% | [7] -0.458% | [8] 5.09% | [19] -92.1% | [9] -86.4% | [10] -45.5% | [20] 1.79% | [11] -47% | [12] -78.3% | [13] 0.394% | [14] -80.6% | [15] -53.9% | [18] -4.75% | [17] -29%
inactive: [16] 61.7%

CC(=O)Nc1nc(C)c(C(=O)N/N=C/N2CCCCC2)s1
inactive: [1] 111% | [2] 109% | [3] 81.6% | [4] 103% | [5] 105% | [7] 113% | [8] 107% | [19] 103% | [9] 114% | [10] 15.3% | [20] 112% | [11] 106% | [12] 98.7% | [13] 144% | [14] 116% | [15] 132% | [16] 119% | [18] 94.6% | [17] 130%

COc1cc(CCNc2cnc3cc(N)cc(N)c3n2)cc(OC)c1
active: [18] -52.5% | [17] 5.61%
inactive: [1] 104% | [2] 100% | [3] 98.8% | [4] 111% | [5] 104% | [6] 118% | [8] 109% | [19] 108% | [9] 61% | [10] 104% | [20] 123% | [11] 107% | [12] 90.9% | [13] 116% | [14] 106% | [15] 129% | [16] 107%

Cc1ccccc1-n1c(C)nc2cc(NC(=O)c3ccc(Cl)cc3)ccc2c1=O
inactive: [1] 63.7% | [2] 62.9% | [3] 103% | [4] 75.9% | [5] 77.6% | [6] 61.2% | [8] 42.2% | [19] 69.4% | [9] 79.5% | [20] 51.5% | [11] 68.6% | [12] 77.8% | [14] 48.1% | [15] 58.8% | [16] 60.6% | [18] 52.7% | [17] 71.7%

O=C(Nc1ccc(-n2cc(-c3ccncc3)c(-c3ccc(Cl)c(O)c3)n2)cc1)Nc1ccc(Cl)c(C(F)(F)F)c1
inactive: [4] 27.4% | [11] 31.1% | [16] 63.6%
active: [1] 2.66% | [2] -92.4% | [3] -11.6% | [5] -31.4% | [7] -89.4% | [8] -25% | [19] 5.17% | [9] -28.3% | [20] 1.43% | [12] -32.6% | [13] -12.1% | [14] 2.3% | [15] -32.5% | [17] -1.95%

COc1ccc(-c2nc(N)n(C(=S)Nc3ccccc3)n2)cc1
inactive: [1] 102% | [2] 99.4% | [3] 70% | [4] 99.5% | [5] 103% | [6] 92.3% | [8] 98% | [19] 94.3% | [9] 116% | [10] 101% | [20] 96.3% | [11] 100% | [12] 74.2% | [13] 113% | [14] 97.9% | [18] 98.7% | [17] 98.5%

CC(=O)Nc1nc(C)c(C(=O)N/N=C/N2CCOCC2)s1
inactive: [1] 105% | [2] 107% | [3] 101% | [4] 104% | [5] 101% | [7] 112% | [8] 98.4% | [19] 106% | [9] 111% | [10] 34.1% | [20] 122% | [11] 105% | [12] 89% | [13] 103% | [14] 104% | [15] 140% | [16] 110% | [18] 76.3% | [17] 188%

CCCCCCCCCCCCCCCCCCOP(=O)(O)O
inactive: [1] 107% | [2] 106% | [3] 97% | [4] 101% | [5] 101% | [6] 92.5% | [8] 91.5% | [19] 99.3% | [9] 111% | [10] 124% | [11] 94.1% | [12] 86.8% | [13] 107% | [14] 100% | [16] 110% | [17] 111%
